Pf apPOL block: Pf-apPOL DNA polymerase inhibition; hit rate 0.25% among 210,000; Recombinant Pf-apPOL, molecular beacon fluorescence, 1.5 h; inhibition, % at 10 µM
mHTT CaM bind: mHTT-calmodulin interaction abrogation; AlphaScreen His-mHTT/GST-CaM binding, luminescence; hit rate 3.6% among 190,000; P42858; inhibition, % at 15 µM;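 also: 0% = both proteins with DMSO and 100% = one protein alone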
Starred values were filed as active, the others as inactive. A selection: hits, their analogues and other compounds. The true share with any hit is near 3.5%. Rule as the data show it: active = inhibition above about 50%; inactive = the rest.

COc1ccc(Br)cc1C1=N/C(=C/c2ccc(C)cc2)C(=O)O1 was read as Pf apPOL block -1 and mHTT CaM bind -1.
Screening O=C(c1cccs1)N1CCN(c2cc(N3CCCCCC3)c(F)cc2[N+](=O)[O-])CC1 returned Pf apPOL block -11 and mHTT CaM bind 60*.
For Cc1ccc(C2=N/C(=C/c3ccc([N+](=O)[O-])cc3)C(=O)O2)cc1 the results were Pf apPOL block 6 and mHTT CaM bind 8.
CCOCCCNC(=O)c1cnn2c(C)c(Cc3ccc(Cl)cc3)c(C)nc12 was read as Pf apPOL block -18 and mHTT CaM bind 65*.
`Oc1c(CN2CCCCC2)cc(CN2CCCCC2)nc1-c1ccccc1` gave Pf apPOL block 1 and mHTT CaM bind 7.
Screening CCC(C)c1cc([N+](=O)[O-])cc([N+](=O)[O-])c1OC(=O)OC(C)C (stereo unspecified) returned Pf apPOL block -10 and mHTT CaM bind 51*.
COc1cccc(-c2nnc3n2N=C(c2ccc(O)c(O)c2)CS3)c1 was read as Pf apPOL block -3 and mHTT CaM bind 52*.
`Cc1cccc(Nc2nc(C)c(C(=O)N3CCN(c4ccccc4)CC3)s2)n1` gave Pf apPOL block -4 and mHTT CaM bind 48.
Screening O=c1c(-[n+]2ccccc2)cc2[nH]c3ccccc3c2n1-c1ccccc1 returned Pf apPOL block -1 and mHTT CaM bind 14.
`O=C1Cc2ccccc2C1=C1Cc2ccccc2C1` gave Pf apPOL block 12.
`Clc1cccc(CN2CCc3nc(N4CCN(c5ncccn5)CC4)ncc3C2)c1` gave Pf apPOL block -6 and mHTT CaM bind 100*.
Screening CN1C(=O)C(C)(C(=O)NCc2ccc(F)cc2)Oc2cccnc21 (stereo unspecified) returned Pf apPOL block -2 and mHTT CaM bind -11.
Nc1c(C(=O)Nc2ccc(Oc3ccccc3)cc2)nnn1Cc1ccccc1 was read as Pf apPOL block -4 and mHTT CaM bind 11.
Screening COc1ccc(C(=O)Nc2nc3ccc(C)cc3s2)cc1[N+](=O)[O-] returned Pf apPOL block -23 and mHTT CaM bind 2.
Screening Cc1ccnc(Nc2nc(-c3ccncc3)cs2)c1 returned Pf apPOL block 3 and mHTT CaM bind 28.
`O=C(Nc1cccc(-c2ccc(N3CCOCC3)nn2)c1)c1ccc2nsnc2c1` gave Pf apPOL block 2 and mHTT CaM bind -6.
Screening CN1CCN(C(CNS(=O)(=O)c2ccccc2F)c2ccsc2)CC1 (stereo unspecified) returned Pf apPOL block -2 and mHTT CaM bind -2.
For O=C(Cn1ccc2c(=O)[nH]ccc21)Nc1cccc(C(F)(F)F)c1 the results were Pf apPOL block -3 and mHTT CaM bind 0.
Screening COc1ccc(-c2ccc(CN3C(C(C)C)C(=O)N(Cc4cn(Cc5ccco5)nn4)CCS3(=O)=O)cc2)cn1 (stereo unspecified) returned Pf apPOL block -27 and mHTT CaM bind 38.
Cn1cnc2ccc(-c3noc(CCc4c[nH]c5ccccc45)n3)cc21 was read as Pf apPOL block -3 and mHTT CaM bind 76*.
For O=c1[nH]c2ccccc2nc1CN1CCN(c2cccc(Cl)c2)CC1 the results were Pf apPOL block 1 and mHTT CaM bind -9.
For COC(=O)c1ccc(Oc2coc3c4c(ccc3c2=O)OCN(Cc2ccccn2)C4)cc1 the results were Pf apPOL block -36 and mHTT CaM bind 100*.
O=c1[nH]c2ccc(Cl)cc2c(-c2ccccc2)c1CN1CCCCC1 was read as Pf apPOL block 0 and mHTT CaM bind 100*.
Screening Cc1ccc(C(NC(=O)Cc2cc3ccccc3[nH]2)C(=O)Nc2ccc3c(c2)OCCO3)cc1 (stereo unspecified) returned Pf apPOL block -5 and mHTT CaM bind 53*.
Screening CC(CCc1ccccc1)NC(=O)c1csc(-c2ccncc2)n1 (stereo unspecified) returned Pf apPOL block -1 and mHTT CaM bind 79*.
`CC(C)N(Cc1ccccc1)c1ncnc(N)c1[N+](=O)[O-]` gave Pf apPOL block 0 and mHTT CaM bind 8.
`Cc1cc(C)c2sc(NC(=O)C3CCCC3)nc2n1` gave Pf apPOL block -7 and mHTT CaM bind -5.
`C=CCOCC(=O)c1ccc(NC(C)=O)cc1` gave Pf apPOL block 5 and mHTT CaM bind -1.
COc1ccc(N=C2C(=O)Nc3ccc(C)c(Br)c32)cc1 was read as Pf apPOL block 2 and mHTT CaM bind 64*.
Screening O=C(CSCc1ccc(F)cc1)N1CCC2(CC1)Nc1cc(F)ccc1-n1cccc12 returned Pf apPOL block -1 and mHTT CaM bind 100*.
Screening Cc1ccc(-c2n[nH]c3c2CN(S(C)(=O)=O)CC3)cc1 returned Pf apPOL block 8 and mHTT CaM bind 5.
`COc1cc(NS(=O)(=O)c2ccc(NC(=O)c3sc4ccccc4c3Cl)cc2)ncn1` gave Pf apPOL block -1 and mHTT CaM bind 5.
For O=C(CCSc1ccc(Cl)cc1)Nc1nnc(COc2ccccc2)o1 the results were Pf apPOL block -34 and mHTT CaM bind -2.
For CCc1ccc2c(c1)C(=O)C(=O)N2 the results were Pf apPOL block -4 and mHTT CaM bind 21.
For CC1CCN(C(c2ccc(N(C)C)cc2)c2cc(C(C)(C)C)c(O)c(C(C)(C)C)c2)CC1 (stereo unspecified) the results were Pf apPOL block -7 and mHTT CaM bind 66*.
Screening COc1cccc(NC(=O)c2ccc(-c3ccsc3)nc2)c1 returned Pf apPOL block 36 and mHTT CaM bind 5.
Screening Cc1ccc2sc(N(CCCn3ccnc3)C(=O)c3ccc4c(c3)OCCO4)nc2c1C returned Pf apPOL block -6 and mHTT CaM bind 58*.
`CCSc1ccc(Cc2nnc(NC(=O)c3cccs3)o2)cc1` gave Pf apPOL block -221 and mHTT CaM bind 57*.
COc1ccccc1C1CCN(C(=O)CSCc2cccc3ccccc23)CC1 was read as Pf apPOL block -6.
Screening O=C(CN1CCC2(CC1)N=C(c1cccc(Cl)c1)C(=O)N2)Nc1cccc(Cl)c1 returned Pf apPOL block -2 and mHTT CaM bind 46.
`COc1cc(CCC(C)=NO)ccc1O` gave Pf apPOL block -6.
For Cc1cc2[nH]c(C(=O)Nc3ccccc3C)c(CN3CCOCC3)c2s1 the results were Pf apPOL block -3 and mHTT CaM bind 50*.
CCCc1[nH]nc(-c2ccc(C(F)(F)F)cc2)c1NC(=O)OC was read as Pf apPOL block -3 and mHTT CaM bind 0.
O=C(Nc1nc2ccccc2s1)C1CC(=O)N(c2ccc(Br)cc2)C1 (stereo unspecified) was read as Pf apPOL block 1 and mHTT CaM bind 60*.
Cc1cc(NCCc2ccccc2)n2c(nc3ccccc32)c1C#N was read as Pf apPOL block 1 and mHTT CaM bind -3.
Screening O=C(NC1CCCC1)NC1(C(F)(F)F)Oc2ccccc2O1 returned Pf apPOL block -2 and mHTT CaM bind -4.
Screening Cc1cc(C)c(S(=O)(=O)N2CCCC(C)(C(=O)NCc3ccc(F)cc3)C2)cc1C (stereo unspecified) returned Pf apPOL block 0 and mHTT CaM bind 61*.
Cc1ccc(C(=O)N2CCC3(CC2)NC(=O)N(Cc2cccc(Cl)c2)C3=O)cc1F was read as Pf apPOL block -8 and mHTT CaM bind 26.
For CN1CCN(C2C3CC4CC(C3)CC2C4)CC1 (stereo unspecified) the results were Pf apPOL block 2 and mHTT CaM bind -3.
For O=C(Nc1ccc2ccccc2c1)C1CCCN(S(=O)(=O)c2ccccc2)C1 (stereo unspecified) the results were Pf apPOL block -6 and mHTT CaM bind 18.

Assay outcomes: PubChem BioAssay, University of Kansas High Throughput Screening Laboratory
